SMILES strings stand for the structures. This is part of a sample that, as a whole, favours compounds with a hit. Of some 83,000 tested, about 20% had one in any assay.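 Activity criterion: percent growth below 10, measured after cells in 96-well plates were exposed to a single compound concentration for 48 hours.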 Values without a mark were called inactive. Active and inactive are the calls of the source.

What all share (test): NCI-60 one-dose screen, 48 h (100 = growth as untreated, 0 = no growth, -100 = all killed)
Conditions in all cases: 10 µM unless noted

Test [1] concerns SR leukemia.
Test [2] has as its system RPMI-8226 leukemia.
Test [3] relates to OVCAR-8 ovarian.
Test [4] deals with OVCAR-5 ovarian.
The subject of test [5] is OVCAR-4 ovarian.
In test [6] the test system is SK-OV-3 ovarian.
Test [7] relates to IGROV1 ovarian.
The subject of test [8] is OVCAR-3 ovarian.
In test [9] the test system is HS 578T breast.
Test [10] deals with NCI/ADR-RES ovarian.
In test [11] the test system is T-47D breast.
The test system of test [12] is BT-549 breast.
The test system of test [13] is MDA-MB-435 melanoma.
Test [14] has as its system SW-620 colon.
In test [15] the test system is MCF7 breast.
Test [16] deals with HCT-116 colon.
In test [17] the test system is HCC-2998 colon.
The test system of test [18] is KM12 colon.

In the case of `NC(N)=Nc1ccc(Oc2cccc(NC(N)=Nc3ccc(Br)c(C(F)(F)F)c3)c2)cc1`, the growth in test [1] is 4.94% (active); in test [2], 45.5%; in test [3], 65.5%; in test [4] it was 45.1%; in test [5] it was 58.9%; in [6], 57%. Also, the growth in test [7] was -16.6% (active); in test [8], 23.5%; in [9], 34%; in test [10], 96.8%; in test [11], 55.5%; in test [12], 45.9%. For the same compound, the growth in [13] was 57.5%; in test [14], 53.4%; in test [15], 32.2%; in test [16], 42.9%; in test [17], 50.8%; in test [18], 20.4%.

Take `COc1cc(-c2nn(C(C)(C)C)cc2-c2ccnc(NCCCNS(=O)(=O)c3ccccc3)n2)ccc1Cl`: the growth in test [1] is 56%; in [2] it was 56.3%; in test [3] it was 84.9%; in [4] it was 84.3%; in [5], 57.6%; in [6], 103%. The growth in test [7] was 55.2%; in test [8] it was 93.1%; in test [9], 68.3%; in test [10] it was 71%; in test [11], 82.3%; in test [12], 81.1%. Further, the growth in test [13] is 84%; in [14], 90.3%; in [15] it was 70.1%; in test [16], 59.9%; in [17] it was 95.6%; in test [18] it was 86.5%.

In the case of `N/C(=N\C(N)=N\c1nc2ccccc2s1)c1ccc(C(F)(F)F)cc1`, the growth in test [1] was 9.02% (active); in test [2], 46.5%; in test [3] it was 55.8%; in [4], 105%; in test [5] it was 94.6%; in [6] it was 124%. For the same compound, the growth is 80.5% in [7]; 91.2% in [8]; 86.9% in test [9]; 30.4% in test [10]; 69% in test [11]; 101% in test [12]. Also, the growth in test [13] was 93%; in test [14], 106%; in test [15], 77.9%; in test [16], 56.4%; in test [17] it was 94%; in [18], 61.6%.

As for `CC(=O)c1nnn(-c2c(C(=O)n3nc(C)cc3C)sc(=S)n2-c2ccccc2)c1C`, the growth in test [1] was 109%; in test [2], 101%; in test [3], 103%; in [4], 120%; in test [5], 100%; in test [6], 108%. Moreover, the growth is 95.6% in test [7]; 115% in test [8]; 113% in [9]; 111% in [10]; 113% in test [11]; 92.2% in [12]. Further, the growth in test [13] was 108%; in test [14], 112%; in [15] it was 89.2%; in [16] it was 104%; in [17] it was 114%; in test [18] it was 104%.

As to `Cc1nc(-c2ccccc2O)ccc1C(=O)N=Nc1c(O)[nH]c2ccc(Br)cc12`, the growth in test [1] was 101%; in test [2], 87.9%; in test [3], 97.9%; in test [4], 101%; in test [5], 102%; in [6] it was 97.7%. Also, the growth was 89.7% in test [7]; 103% in [8]; 91.6% in test [9]; 99.6% in test [10]; 88.9% in test [11]; 102% in [12]. The growth was 102% in test [13]; 95.9% in [14]; 91% in [15]; 99.1% in test [16]; 123% in test [17]; 98.3% in test [18].

`O=C1C(c2ccccc2)=C(N2CCc3ccccc32)OC1(Cl)Cl`: the growth is 17.5% in test [1]; 8.06% (active) in test [2]; 74.3% in test [3]; 82% in test [4]; 59.9% in test [5]; 112% in test [6]. Besides, the growth was 43.5% in test [7]; 3.88% (active) in [8]; 66.3% in test [9]; 86.7% in [10]; 10.1% in [11]; 75.1% in test [12]. Besides, the growth is 85.9% in [13]; -28.8% (active) in [14]; 26.2% in test [15]; 2.36% (active) in [16]; 88% in [17]; 87.9% in [18].

On to `O=C(CSc1nc2ccccc2c(=O)n1-c1ccc(Cl)cc1)N/N=C/c1ccc(N2CCCCC2)cc1`, for which the growth is 74.8% in test [1]; 100% in test [2]; 65.3% in test [3]; 76.9% in [4]; 58.6% in test [5]; 30.1% in test [6]. The growth was 55.5% in test [7]; 32.8% in [8]; 37.9% in test [9]; 39.9% in test [10]; 74.6% in [11]; 104% in test [12]. Further, the growth was 86.9% in test [13]; 65.9% in test [14]; 67.5% in [15]; 36.9% in test [16]; 118% in test [17]; 96.4% in test [18].

As for `COc1ccc(N2CCN(C3=C(Cl)C(=O)C(C)=C(C)C3=O)CC2)cc1`, the growth in [1] is 78.6%; in test [2] it was 89.4%; in [3], 100%; in test [4], 110%; in [5], 99.7%; in test [6] it was 96.7%. Also, the growth in [7] is 103%; in test [8], 113%; in test [9], 103%; in test [10] it was 101%; in [11] it was 30%; in [12] it was 117%. In addition, the growth in test [13] was 105%; in [14], 113%; in [15], 92.1%; in [16] it was 99.3%; in test [17], 111%; in [18] it was 107%.
